Sampled rows, rich in hits. Any-hit rate of the full collection: about 2.8%.
proKLK7 act: activates the human kallikrein-7 zymogen; activation, % at 7 µM; AID 652039; purified proKLK7, EDANS-DABCYL substrate fluorescence; 100% is mature enzyme control, 0% vehicle; 370,000 compounds, 0.9% hits;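 active means activation above the mean of all tested compounds plus 3 SD, computed per campaign excluding outliers beyond control limits, cut at about 13% in these data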
Target sequence (P49862 whole entry, looked up): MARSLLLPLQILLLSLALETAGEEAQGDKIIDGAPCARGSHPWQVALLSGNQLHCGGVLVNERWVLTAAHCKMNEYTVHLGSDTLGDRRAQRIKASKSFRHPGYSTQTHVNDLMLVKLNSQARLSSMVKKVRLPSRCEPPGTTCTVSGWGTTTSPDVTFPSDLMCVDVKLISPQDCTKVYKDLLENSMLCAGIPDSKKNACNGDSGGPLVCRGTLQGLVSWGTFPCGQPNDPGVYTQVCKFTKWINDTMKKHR
MsrA inh: inhibits bovine methionine sulfoxide reductase A; purified bovine MsrA, absorbance read-out; inhibition, % at 15.5 µM; 360,000 compounds, 0.75% hits; AID 651718; in the data active means inhibition above about 4.5%;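 further: 0% = vehicle wells with enzyme and 100% = reference inhibitor wells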
MsrA act: bovine methionine sulfoxide reductase A activation; purified bovine MsrA, absorbance read-out; activation, % at 10.6 µM; 360,000 compounds, 0.3% hits; AID 602163; in the data active means activation above about 7.5%;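 further: 0% = vehicle and 100% = reference activator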
SMARCA2 activ: activators of SMARCA2 function. MG213 cells, MMTV-luciferase reporter, dexamethasone, overnight. activation, % at 9.1 µM. AID 652017. 370,000 compounds, 1% hits; in the data active means activation above about 7.8%;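 further: 0% = vehicle wells and 100% = reference activator wells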
proKLK7 act conf: confirmation of human kallikrein-7 zymogen activators; 3,200 compounds, 68% hits; activation, % at 7 µM; purified proKLK7, EDANS-DABCYL substrate fluorescence; scaled: vehicle 0, mature enzyme 100; shares compounds with proKLK7 act;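 active means activation, as change over the incubation, above the mean of all tested compounds plus 3 SD, cut at about 13% in these data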
EDANS-DABCYL int: optically interferes with EDANS-DABCYL signal, flagging KLK7 hits. shares compounds with proKLK7 act. EDANS-DABCYL substrate fluorescence interference, no enzyme, 4 h; solvent 0%, active enzyme control 100%. activation, % at 7 µM. 3,200 compounds, 80% hits. AID 686952;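 active means activation above the all-compound mean plus 3 SD, ignoring values outside control-based bounds, cut at about 4.8% in these data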;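 further: value is the 4 h activation minus the activation read at time zero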
K7 EDANS ctr: EDANS fluorescence interference in dose response, no enzyme; EDANS-DABCYL peptide fluorescence interference; EC50, µM; AID 720493; 250 compounds, 20% hits; shares compounds with proKLK7 act;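 active means compounds that raise the fluorescence signal in this interference counterscreen, with EC50 at or below 10 µM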;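 further: intact quenched peptide substrate alone read at 355 nm excitation and 520 nm emission; signal is fluorescence gain from T0 to T4 after four hours at room temperature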
* hit, by the source's call; . = no result given.

SMILES | proKLK7 act | MsrA inh | MsrA act | SMARCA2 activ | proKLK7 act conf | EDANS-DABCYL int | others
CCN(CC)CCNC(=O)c1cc2c(=O)n(CC)c3ccccc3c2s1 | 38* | 1 | -2 | 5 | 5 | 4
CN[C@H]1C[C@H]2c3[nH]c4cccc(-c5ccccc5)c4c3CCN2C[C@H]1[C@H](C)O | -3 | . | . | 3 | . | .
CCC(CC)C(=O)Nc1ccc(-c2cn3cccnc3n2)cc1 | 61* | 3 | -6 | 3 | 66* | 64*
CC(C)Oc1ccc2c3c(c(=O)oc2c1)CCC3 | 1 | 0 | 0 | 0 | . | .
O=c1c2ccccc2c(/C=N/c2n[nH]c(CCCO)n2)c(O)n1-c1ccccc1Cl | 27* | 1 | -13 | 7 | 5 | 5.8*
COC(=O)c1cc(N2CCN(C)CC2)nc2ccccc12 | 61* | 1 | -2 | 2 | 15* | 13*
Clc1ccc2nc(C(Cl)(Cl)Cl)[nH]c2c1 | 0 | -1 | -4 | 3 | . | .
Cc1cc(C)[n+](-c2ccc(F)cc2)c2[nH]c(=O)[nH]c(=O)c12 | 38* | 4 | 2 | -1 | 63* | 68*
CC(C)(C)c1ccc(CC(=O)N2CCC2(C)C(=O)Nc2cccc3c2CCCC3)cc1 (stereo not given) | 0 | -1 | 1 | -2 | . | .
N#Cc1c(NC(=O)CSc2nnc(-c3ccccc3)o2)sc2c1CCCC2 | . | . | -10 | . | . | .
CC1(C(=O)NCc2ccc(F)c(F)c2)Cc2c(-c3ccccc3)ccnc2O1 (stereo not given) | . | . | 0 | . | . | .
Cc1nc2ccccc2c2oc(C(=O)NCCCN3CCCC(C)C3)cc12 (stereo not given) | 0 | -1 | -13 | 1 | . | .
CC(=O)N1CCC(C(=O)N2c3ccccc3N=C(c3ccc(C(F)(F)F)cc3)C2C(=O)NC(C)(C)C)CC1 (stereo not given) | 32* | 0 | . | 1 | -65 | -66
CCN1CCSc2ccc(C(=O)NCc3cccc(F)c3)cc21 | 16* | 0 | 1 | -1 | -56 | -36
C#CCNC[C@@H]1CSCCS(=O)(=O)N1 | -1 | 3 | . | -1 | . | .
Cc1c(NS(=O)(=O)c2cc3c(cc2Br)CCN3C(=O)C2CC2)c(=O)n(-c2ccccc2)n1C | -1 | . | . | -3 | . | .
O=C(COC(=O)Cc1ccccc1F)Nc1ccc2c(c1)OCO2 | 0 | -2 | -5 | -1 | . | .
Nc1ncnc2c1ncn2[C@@H]1O[C@H](CNC(=O)[C@@H](N)C2CCCCC2)[C@@H](O)[C@H]1O | 0 | 3 | 0 | -4 | . | .
O=c1c2ccccc2c(/C=N/n2cnnc2)c(O)n1-c1ccccc1 | 1 | 1 | -3 | -1 | . | .
CN(C)/C=N/c1nc2nccc(-c3cccnc3)n2n1 | 13* | 2 | -3 | 3 | 65* | 62*
CN(C)/C=N/c1nc2nccc(-c3ccccn3)n2n1 | 12 | 1 | -2 | -4 | . | .
COC(=O)[C@]12CCCCC=C1N(Cc1cccc3ccccc13)C(=O)[C@H](CC(=O)N1CCCCC1)C2 | 1 | 0 | 0 | -3 | . | .
CCOC(=O)C1CCN(S(=O)(=O)c2c(Cl)ccc3nonc23)CC1 | 0 | 0 | 0 | 8 | . | .
Cc1cc(=O)oc2c3c(cc(OCC(=O)NCC(=O)N[C@H](C(=O)O)C(C)C)c12)OC(C)(C)CC3 | 43* | 2 | -2 | 2 | 62* | 72*
O=C1c2ccccc2NC(c2ccccc2)N1Cc1ccccc1 (stereo not given) | 9 | -1 | -3 | 2 | . | .
N#Cc1ccccc1OCC(=O)Nc1ccc2c(c1)OCCCO2 | 0 | 0 | -5 | 6 | . | .
Cc1ccc(-c2cn3nc(C)c(C)nc3n2)cc1 | 55* | 1 | 0 | -2 | 59* | 56*
O=C(c1cc(COc2cccc(C(F)(F)F)c2)on1)N1C[C@@H]2CCC[C@H]1C2 | 0 | 0 | 2 | 0 | . | .
CCC(C)NC(=O)c1cc2c(=O)n3cccc(C)c3nc2s1 (stereo not given) | 20* | 2 | 0 | -2 | 18* | -3 | K7 EDANS ctr=>70
C[C@]12c3[nH]c4cc(-c5ccco5)ccc4c3CCN1C(=O)[C@@H](CC(=O)NCCN1CCOCC1)C[C@@H]2C(=O)N1CCOCC1 | 52* | 1 | -7 | -2 | 35* | 51*
